This assay can be described thus: probe aNog binding to arrayed compounds – biochemical, biotinylated probe, 635/667 nm fluorescence, primary screen (AID 1115).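 Also: probe is biotinylated aNog protein used at 0.15 µg/mL for 1 h at 4 C; z-score combines 667 nm fluorescence of each spot with its signal to noise.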 The settings on record: small-molecule microarray, higher = more signal.
Take `COc1ccc([Si](C)(C)[C@@H]2[C@@H](CC(=O)N3CCC[C@H]3CO)O[C@]3(C(=O)N(C)c4c(Br)cc(C)cc43)[C@H]2C)cc1`: the composite z-score was -0.229.

For the compound `CN(C)CCCCCCNC(=O)[C@H]1C[C@H]2C(=O)N[C@@H](CCCCN)C(=O)N2[C@H]1c1ccc(O)cc1`, the composite z-score came out at 3.38.

On to `COCC(=C=CC[C@H](O)c1ccc(OCCO)cc1)C[C@H](O)c1cc(Cl)cc(Cl)c1O`, for which the composite z-score is 0.277.

Regarding `COc1cc(C(O)C2C=CC3C(=O)N(c4ccccc4)C(=O)C3N2Nc2ccc(C#N)cc2)cc(OC)c1OC` (stereo not given), the composite z-score worked out at 1.42.

`N#Cc1ccc(NN2C(C(O)c3ccc([N+](=O)[O-])cc3)C=CC3C(=O)N(c4ccccc4)C(=O)C32)cc1` (stereo not given): the composite z-score turned out to be 1.18.

The compound `CC(=O)NCCCC[C@@H]1NC(=O)[C@@H]2C[C@H](C(=O)NCCCCCCNC(=O)CS)[C@H](c3ccc(O)cc3)N2C1=O` came in with a composite z-score of -0.158.

For the compound `CCOC(=O)C[C@H]1[C@H](OC(=O)Cc2ccc3c(c2)OCO3)[C@@H](NC(=O)c2ccc(-c3ccccc3)cc2)c2cc(OCCCO)ccc2N1C(=O)c1ccccc1`, the composite z-score is -0.287.

As for `O=C1O[C@@H](c2ccccc2)[C@@H](c2ccccc2)N2[C@@H](c3ccccc3OCCO)[C@]3(C(=O)Nc4ccc(C#CC5(O)CCCCCC5)cc43)[C@@H](C(=O)Nc3nc4ccccc4s3)[C@H]12`, the composite z-score was -0.0065.

For the compound `Cc1ccccc1C(O)C1C=CC2C(=O)N(C)C(=O)C2N1N1CCCCC1` (stereo not given), the composite z-score came to 1.72.

`COCCOC(=O)N1C(=O)[C@@]2(c3ccccc31)[C@H](C(=O)Nc1nc3ccccc3s1)[C@H]1C(=O)O[C@H](c3ccccc3)[C@H](c3ccccc3)N1[C@@H]2c1ccc(OCCO)cc1` gave a composite z-score of 0.544.

The values above are taken from PubChem BioAssay.
